Data taken from PubChem BioAssay (NCI).
This is part of a sample that, as a whole, favours compounds with a hit. Of some 83,000 tested, about 20% had one in any assay.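 Activity criterion: percent growth below 10, measured after cells in 96-well plates were exposed to a single compound concentration for 48 hours.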 Unmarked numbers belong to inactive results. The source made the active and inactive calls.

test system: HCT-15 colon; assay: NCI-60 one-dose screen, 48 h (100 = growth as untreated, 0 = no growth, -100 = all killed); conditions: 10 µM unless noted
Procedure: Growth inhibition of the HCT-15 human tumor cell line is measured as a screen for anti-cancer activity. Cells are grown in 96 well plates and exposed to the test compound for 48 hours. Compounds are tested at a single concentration, which is 10^-5 M for most compounds. The reported endpoint is percent growth (GI% or GIPRCNT), where numbers from 0 - 100% represent growth inhibition, and numbers from -100% - 0 represent cell death. For example, a value of 40 represents 60% growth inhibition. A value of 0 means no net growth occurred over the course of the experiment. A value of -40 indicates 40% of cells at the beginning of the experiment died by the end of the experiment. A value of -100 means all cells are dead at the end of the experiment.
NCI-60 Human Tumor Cell Lines Screen was performed using the standard one-dose NCI protocol, which is described in more detail at https://dtp.cancer.gov/discovery_development/nci-60/default.htm.
Compounds with GIPRCNT values below 10 were considered active. Activity score was based on GIPRCNT using the following formula: […]
Score is 0 for GIPRCNT values of 100 or above, 50 for GIPRCNT values of 0, and 100 for GIPRCNT values of -100.

SMILES	growth
O=C(NNc1nc2cc(F)ccc2n2c(C(=O)N3CCN(C4CC4)CC3)ccc12)c1ncccn1	10.5%
CC(=O)c1cccc(NC(=O)CCC(=O)NS(=O)(=O)c2ccc(C)cc2)c1	107%
COc1cc2oc(-c3cccc(NC(=O)[C@H](Cc4ccccc4)NC(=O)OC(C)(C)C)c3)cc(=O)c2c(OC)c1OC	17.4%
CC(=O)Oc1ccccc1C(=O)[Se]C(=NC1CCCCC1)NC1CCCCC1	-73.5% (active)
Cn1cc(-c2cc3nc(-c4cn(C)c5ncccc45)cc(N)n3n2)c2ccccc21	9.76% (active)
O=C(NN1C(=O)/C(=C/C=C/c2ccc([N+](=O)[O-])o2)SC1=S)c1ccccc1O	-80.3% (active)
C#CCOc1ccc(/C=N/Nc2nc(-c3ccc(F)cc3)cs2)cc1OC	41.2%
C#CCOc1ccc(/C=N/Nc2nc(-c3cc4cc(OC)ccc4oc3=O)cs2)cc1OC	60.5%
Cc1ccc([C@H]2C(C(=O)c3ccc(Cl)cc3)C3(N[C@@H]2c2ccccc2)C(=O)Nc2ccc(Br)cc23)cc1 (stereo not given in full)	50.8%
CCCCCCn1c(O)c(N=Nc2nc(-c3cc4ccccc4oc3=O)cs2)c2ccccc21	36.7%
N#Cc1c(-c2ccc(Cl)cc2)nc2n[nH]c(-c3ccc(Cl)cc3)c2c1-c1ccc(C(F)(F)F)cc1	-47.2% (active)
CC1[C@H]2[C@H](C[C@H]3[C@@H]4CC=C5c6sc(Nc7ccccc7F)nc6CC[C@]5(C)[C@H]4CC[C@@]32C)O[C@]12CC[C@@H](C)CO2 (stereo not given in full)	-80% (active)
C=C1CCC2C3(C)COC(c4ccccc4F)OC3CCC2(C)C1CC(O)C1=CCOC1=O (stereo not given)	9.86% (active)
CCCCCCCS(=O)(=O)N1CCCC(C(=O)Nc2nc3ccc(NC(=O)c4ccc(F)c(OC)c4F)cc3s2)C1 (stereo not given)	59.6%
Cc1ccc(NC(=O)[C@]23CCC(C)(C)CC2C2=CCC4[C@@]5(C)C[C@@H](O)[C@H](O)[C@@](C)(CO)C5CC[C@@]4(C)[C@]2(C)CC3)cc1 (stereo not given in full)	11.7%
COc1cc(OC)c2c3nc4cc(C)c(C)cc4nc3n(CCN(C)C)c2c1	-27.9% (active)
Cc1ccc([C@H]2C(C(=O)c3ccc(Cl)cc3)C3(N[C@@H]2c2ccccc2)C(=O)Nc2ccc(Cl)cc23)cc1 (stereo not given in full)	47.1%
Cc1sc(C(NC(=O)OCCn2c([N+](=O)[O-])cnc2C)C(F)(F)Cl)nc1-c1ccc(OC(F)(F)F)cc1 (stereo not given)	-92.5% (active)
O=c1cc(-c2ccccc2)oc2cc(OCCCC[P+](c3ccccc3)(c3ccccc3)c3ccccc3)cc(O)c12	-94.2% (active)
O=C(/C=C/c1ccc(-c2ccccc2)cc1)c1nc2ccccc2n1Cc1ccc(Br)cc1	37.3%

SMILES	growth
Cn1cc(NC(=O)c2cc(NC(=O)c3ccc(C#Cc4ccccc4)cc3)cn2C)cc1C(=O)NCCCN1CCOCC1	-59.4% (active)
COc1ccc(-c2nc3cc(C)ccc3n2CC(=O)N=Nc2c(O)[nH]c3ccccc23)cc1	-64.7% (active)
COc1ccc(/C=C/c2nc3ccccc3c(=O)n2CC(=O)Nc2ccc(OC)cc2)cc1	88.4%
O=C(N/N=C/c1ccc(-c2ccc(O)cc2)o1)c1[nH]c2ccc(Br)cc2c1-c1ccccc1	2.62% (active)
Cc1ccc2c(N)c(C(=O)Nc3ccc(OC(F)(F)F)cc3)sc2n1	61%
CC(=O)Oc1ccc(/C=C/C(=O)N[C@@H](Cc2ccccc2)C(O)C(=O)NCc2ccccc2)cc1OC(C)=O (stereo not given in full)	78.1%
CCCCOc1ccc(NC(=O)c2sc3nc(C)ccc3c2N)cc1	36.7%
CCCCc1c(Nn2cnnn2)no[n+]1[O-]	32.8%
COc1ccc(C(=O)/C=C/c2cccc(Br)c2)cc1S(N)(=O)=O	-69.7% (active)
N/C(=N\c1nc2ccccc2s1)NC(=O)Nc1ccc(Cl)cc1Cl	-25.7% (active)
COc1cc(-c2nc3cc(Cl)c(Cl)cc3[nH]2)ccc1OCc1nnc(-c2cccs2)o1	25.8%
COc1ccc(NC(=O)[C@H](CO)NC(=O)OC(C)(C)C)cc1C(=O)Nc1cccc(C2CC(=O)c3c(cc(OC)c(OC)c3OC)O2)c1 (stereo not given in full)	33%
Nc1nnc(-c2c[nH]c3ccc(Br)cc23)c(-c2c[nH]c3ncc(Br)cc23)n1	26.9%
C=C1CC[C@@H]2[C@]3(C)COC(c4cn[nH]c4-c4ccc(C)cc4)O[C@@H]3CC[C@@]2(C)[C@@H]1C/C=C1/C(=O)OCC1O (stereo not given in full)	-72.9% (active)
Cc1cc2nc3c4ccccc4n(CCCN(C)C)c3nc2cc1C	-10.1% (active)
O=C(NNc1ccccc1)n1c(=O)c2ccccc2c(=O)n1-c1ccccc1	91.4%
Cc1ncsc1-c1ccc(CNC(=O)[C@@H]2C[C@@H](O)CN2C(=O)[C@@H](NC(=O)C2(F)CC2)C(C)(C)C)c(OCCOCCOCCOCCOc2nc(Nc3cc(S(C)(=O)=O)ccc3N[C@@H](c3cccc4c3OC(F)(F)O4)c3ncccc3Cl)nc(N3CCNCC3)n2)c1	99.4%
COc1cc2oc(-c3cccc(C(=O)Nc4ccc(Cl)cc4)c3)cc(=O)c2c(OCCNC(=O)[C@H](CO)NC(=O)OC(C)(C)C)c1OC	16.5%
COc1ccc2nc(Nc3cccc(NC(=O)c4ccc(CN5CCCN(C)CC5)c(C(F)(F)F)c4)c3)ccc2c1	-64.7% (active)
CN(C)c1ccnc(CNCCSC2(c3ccc(C(F)(F)F)cc3)c3ccccc3CCc3ccccc32)c1	-82.8% (active)
